{"source": "PubChem BioAssay (NCATS)", "note": "Results filed as inconclusive are left out. A call without a number means that no potency is given here. The source made the active and inactive calls. Calls come from the whole dose curve; as a rule, active = well fitted cell-killing curve with a large enough effect in the repeat runs; inconclusive = weak or mixed curves, or effect the other way; inactive = flat fitted curve, though single readings scatter. Potency is the fitted concentration of half-maximal effect.", "data": [{"assay": "qHTS assay for small molecule antagonists of the retinoid-related orphan receptor gamma (ROR-gamma) signaling pathway - cell viability counter screen (AID 720652);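 note: compound exposure lasted 16 hr before ATP read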", "details": "RORgamma reporter cell line viability counter screen; series mostly up to 92.2 µM", "excerpt": "National Center for Advancing Translational Sciences [NCATS]\nNIH Chemical Genomics Center [NCGC]\nNational Institutes of Environmental Health Sciences [NIEHS]\nNational Toxicology Program [NTP]\nNuclear steroid hormone receptors are involved in many biological processes including inflammatory responses, cell proliferation, and apoptosis. Environmental factors or compounds disrupting these nuclear receptor pathways and gene expression may promote susceptibility to immunotoxicants and autoimmune diseases. One important group of these expression factors are the retinoid-related orphan receptors. To assess compounds that may interfere with the retinoid-related orphan receptor gamma (ROR-gamma) transcription factor, a cell-based luciferase assay was used.\nThe CHO cell-based assay utilizes a TET-inducible ROR expression factor and ROR response element-LUC reporter gene. Reporter activity was induced using doxycycline and measured after 16hr incubation. Luminescence was read using Viewlux (PerkinElmer), where a decrease in reporter activity would show a decrease in luminescence. The cytotoxicity of the compounds against ROR response-Luc reporter gene cell line was quantified by measuring the intracellular ATP content.\n1,000 cells in 4 uL/well were dispensed into white wall/solid bottom 1536-well plates using a Multidrop Combi (Thermo Scientific) dispenser. Following incubation at 37 C and 5% CO2 for 5 hr, 23 nL compound or DMSO vehicle were transferred by a pin tool, then the plates were treated with 1 ul doxycycline to induce reporter gene activity. After 16 hr incubation at 37 C and 5% CO2, 5 uL/well of CellTiter-Glo reagent (Promega) was then added to each plate using a Flying Reagent Dispenser and incubated at room temperature for 30 min. The luminescence intensity was quantified on a ViewLux plate reader (PerkinElmer).", "values": [{"compound": "CCCOC(=O)c1ccc(O)cc1", "Potency": "inactive"}, {"compound": "CN1CCC[C@H]1c1cccnc1", "Potency": "inactive"}, {"compound": "Nc1nc2ccc([N+](=O)[O-])cc2s1", "Potency": "inactive"}, {"compound": "N=C1N=C(N)c2cc3ccccc3cc21", "Potency": "42.2 µM (active)"}, {"compound": "CN(C)CCC(c1ccc(Cl)cc1)c1ccccn1", "note": "(stereo not drawn)", "Potency": "inactive"}, {"compound": "CCCCCCCCCCCCCCCCCC(=O)O", "Potency": "inactive"}, {"compound": "CN(C)c1ccc(C(=C2C=CC(=[N+](C)C)C=C2)c2ccccc2)cc1", "Potency": "2.37 µM (active)"}, {"compound": "CN(C)c1ccc(N=NS(=O)(=O)O)cc1", "Potency": "inactive"}, {"compound": "NCCO", "Potency": "inactive"}, {"compound": "Nc1ccc(O)c([N+](=O)[O-])c1", "Potency": "inactive"}, {"compound": "Nc1ccc([N+](=O)[O-])cc1O", "Potency": "inactive"}, {"compound": "O=C(O)c1cc(O)c(O)c(O)c1", "Potency": "inactive"}, {"compound": "O=C(O)/C=C\\C(=O)O", "Potency": "inactive"}, {"compound": "Nc1ccc(O)c(C(=O)O)c1", "Potency": "inactive"}, {"compound": "C#C[C@]1(O)CC[C@H]2[C@@H]3CCc4cc(O)ccc4[C@H]3CC[C@@]21C", "Potency": "inactive"}, {"compound": "S=c1[nH]c2ccccc2s1", "Potency": "inactive"}, {"compound": "COc1cc(CNC(=O)CCCC/C=C/C(C)C)ccc1O", "Potency": "inactive"}, {"compound": "c1ccc2sc(SSc3nc4ccccc4s3)nc2c1", "Potency": "inactive"}]}]}
